Test [1] is described as follows: qHTS assay to identify small molecule antagonists of the thyroid receptor (TR) signaling pathway (AID 743065). Further: series mostly up to about 70 µM; nearly all actives have a fitted effect of over 55% in size. In a few lines: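 GH3.TRE-Luc rat pituitary cells (two TREs driving luciferase) were dosed with compound, then stimulated with 1 nM T3 (final) for 23.5 h at 37 C. ONE-Glo luminescence was the read-out, with CellTiter-Fluor fluorescence as the cytotoxicity counter-screen.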

For test [2], the system named is thyroid hormone receptor (rat, GH3 cells). The experiment in a line: qHTS assay to identify small molecule agonists of the thyroid receptor (TR) signaling pathway (AID 743066; calls by dose curve). A general note: Quantitative high-throughput screening tests each substance at several concentrations.
In test [3] the target is Estrogen receptor (Homo sapiens) (UniProt P03372). The experiment in a line: qHTS assay to identify small molecule antagonists of the estrogen receptor alpha (ER-alpha) signaling pathway (AID 743069; active means well fitted curve in the direction sought with a large enough effect in the signal ratio in the repeat runs, not every such curve was filed as active; inconclusive means weak or mixed curves, or effect the other way; inactive means no such curve, though single readings can be large or run the other way; the % refers to the signal ratio; further: potency means the concentration at half of the fitted maximal effect). In a few lines:
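In this cell-based reporter format, GripTite HEK293 cells harbouring ER-alpha-UAS-bla were grown overnight with 2% charcoal-stripped FBS, dosed with DMSO-dissolved compounds, then challenged with 17beta-estradiol. After 18 hr at 37C, beta-lactamase activity was detected by FRET fluorescence.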

Test [4] can be described thus: qHTS assay to identify small molecule antagonists of the estrogen receptor alpha (ER-alpha) signaling pathway - cell viability counter screen (AID 743074; calls by dose curve; further: nearly all actives have a fitted effect of over 45% in size).
Test [5] concerns the target Estrogen receptor (Homo sapiens) (UniProt P03372). Briefly: qHTS assay to identify small molecule agonists of the estrogen receptor alpha (ER-alpha) signaling pathway (AID 743075; calls by dose curve).
For test [6] the target is unchanged. The experiment in a line: qHTS assay to identify small molecule agonists of the estrogen receptor alpha (ER-alpha) signaling pathway using the BG1 cell line (AID 743079). Further: nearly all actives have a fitted effect of over 20% in size. Further: potency means the concentration at half of the fitted maximal effect.
A short description of test [7]: qHTS assay to identify small molecule antagonists of the estrogen receptor alpha (ER-alpha) signaling pathway using the BG1 cell line (AID 743080; calls by dose curve;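 further: BG1 cells stimulated with 17beta-estradiol alongside compound; series mostly up to about 70 µM; nearly all actives have a fitted effect of over 25% in size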). A digest of the protocol: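 Quantitative HTS on the Tox21 10K library: BG1 cells with endogenous ER-alpha and ERE-luciferase reporter, 17beta-estradiol stimulation, 21.5 h compound exposure, luminescence endpoint with parallel fluorescence cytotoxicity counter-read.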

Test [8] is described as follows: qHTS assay to identify small molecule antagonists of the estrogen receptor alpha (ER-alpha) signaling pathway using the BG1 cell line - cell viability counter screen (AID 743081).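 Further: compound given together with 17beta-estradiol as the ER stimulus; series mostly up to about 70 µM; nearly all actives have a fitted effect of over 45% in size.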
The target in the next test is Aromatase (Homo sapiens) (UniProt P11511). The experiment in a line: qHTS assay to identify aromatase inhibitors (AID 743083). Further: nearly all actives have a fitted effect of over 55% in size. Further: potency means the concentration at half of the fitted maximal effect.
Test [9] is described as follows: qHTS assay to identify small molecule antagonists of the thyroid receptor (TR) signaling pathway - cell viability counter screen (AID 743064). Further: nearly all actives have a fitted effect of over 50% in size. Further: potency means the concentration at half of the fitted maximal effect. In a few lines: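 Compounds were tested on GH3.TRE-Luc cells in the presence of T3 at 1 nM final. Following 23.5 h at 37 °C, cell viability was quantified by CellTiter-Fluor.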

25 compounds from PubChem BioAssay (Tox21) can be followed below.

Values joined by “and” are separate entries in the source; they are usually repeats but may differ in a detail not shown here. Identical values can stand only once. A structure can be active in one record and inactive in another. Active and inactive are the calls of the source. Unless noted, the call rests on the fitted dose curve; in most records, active means well fitted curve in the direction sought with a large enough effect in the repeat runs; inconclusive means weak or mixed curves; inactive means no such curve, though single readings can be large; an effect the other way counts as inactive or inconclusive.

Chain of Aromatase (Homo sapiens) (P11511 whole entry, looked up): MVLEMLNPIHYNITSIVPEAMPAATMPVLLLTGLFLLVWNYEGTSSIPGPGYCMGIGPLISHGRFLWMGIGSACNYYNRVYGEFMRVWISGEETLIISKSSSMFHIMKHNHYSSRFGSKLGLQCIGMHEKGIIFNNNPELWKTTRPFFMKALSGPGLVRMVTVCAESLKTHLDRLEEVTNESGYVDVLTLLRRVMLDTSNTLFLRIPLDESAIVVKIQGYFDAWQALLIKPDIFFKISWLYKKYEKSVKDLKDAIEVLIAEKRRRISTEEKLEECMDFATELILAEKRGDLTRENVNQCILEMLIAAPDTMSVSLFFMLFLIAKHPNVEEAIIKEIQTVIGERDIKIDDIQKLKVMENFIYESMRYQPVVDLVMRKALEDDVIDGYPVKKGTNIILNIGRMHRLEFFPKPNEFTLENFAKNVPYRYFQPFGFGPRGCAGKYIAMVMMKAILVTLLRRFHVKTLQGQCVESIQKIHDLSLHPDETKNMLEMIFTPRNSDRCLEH
Chain of Estrogen receptor (Homo sapiens) (P03372 whole entry, looked up): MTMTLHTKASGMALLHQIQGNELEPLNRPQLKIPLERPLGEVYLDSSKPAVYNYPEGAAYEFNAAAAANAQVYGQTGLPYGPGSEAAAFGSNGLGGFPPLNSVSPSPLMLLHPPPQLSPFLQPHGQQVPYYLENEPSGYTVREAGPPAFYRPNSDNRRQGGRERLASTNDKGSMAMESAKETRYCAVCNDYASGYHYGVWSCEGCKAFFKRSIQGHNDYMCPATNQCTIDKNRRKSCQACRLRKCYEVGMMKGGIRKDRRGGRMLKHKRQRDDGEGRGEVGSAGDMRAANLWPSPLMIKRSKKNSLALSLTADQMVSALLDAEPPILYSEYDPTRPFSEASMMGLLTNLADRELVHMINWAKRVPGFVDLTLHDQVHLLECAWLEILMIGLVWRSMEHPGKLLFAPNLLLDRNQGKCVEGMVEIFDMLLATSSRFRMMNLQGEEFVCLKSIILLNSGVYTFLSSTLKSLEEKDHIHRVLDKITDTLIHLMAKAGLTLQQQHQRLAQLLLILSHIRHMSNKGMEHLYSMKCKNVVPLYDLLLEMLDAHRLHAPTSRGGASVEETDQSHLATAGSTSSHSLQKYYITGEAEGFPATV

For `Oc1c(Br)cc(Br)cc1Br`, the Potency entry (in test [1]; in test [2]; in test [6]; with Aromatase (Homo sapiens)) was “inactive” in each case. Besides, in [3], the Potency entry is “inactive and 61.8 µM [inconclusive] (active)”. Further, the compound was called inactive in test [4], in [5], in [7] and in [8].

On to `CNc1cnn(-c2cccc(C(F)(F)F)c2)c(=O)c1Cl`, for which the Potency result (in test [9]; in test [1]; in test [2]; with Aromatase (Homo sapiens)) was “inactive” each time. Moreover, the compound was called inactive in [4] and in [8].

Consider `CCCOC(=O)c1ccccc1C(=O)OCCC`, for which the Potency entry (in test [1]; in test [2]; in test [3]; in [6]; with Aromatase (Homo sapiens)) was “inactive” throughout. The call in test [4], in [5], in test [7] and in test [8] was inactive.

Take `Nc1ncc([N+](=O)[O-])s1`: the Potency result (in test [1]; in test [2]; in test [3]; with Aromatase (Homo sapiens)) was “inactive” throughout. The call in test [4], in [5], in [7] and in [8] was inactive. Moreover, the Potency result in test [6] is “inactive and 61.1 µM (active)”.

Consider `COc1cc(-c2ccc(N)c(OC)c2)ccc1N`, for which the Potency entry in test [9] is “inactive and 52 µM (active)”. The Potency entry (in test [2]; with Aromatase (Homo sapiens)) was “inactive” in each case. In addition, the outcome in test [4] and in test [8] was inactive.

On to `CC(=O)C1CCOC1=O` (configuration not stated), for which the Potency result (in test [9]; in test [1]; in [2]; in the test with Aromatase (Homo sapiens)) was “inactive” in each case. Also, the outcome in [4] and in [8] was inactive.

Take `Cc1cccc(C)c1N`: the Potency result (in test [1]; in test [2]; in test [3]; in test [6]; with Aromatase (Homo sapiens)) was “inactive” in each case. In addition, the outcome in test [4], in [5], in [7] and in test [8] was inactive.

`ClC(Cl)c1ccccc1`: the Potency result (in test [1]; in test [2]; in [3]; in test [6]; in the test with Aromatase (Homo sapiens)) was “inactive” throughout. Further, the call in test [4], in test [5], in [7] and in [8] was inactive.

Consider `Cc1ccccc1N`, for which the Potency entry (in test [9]; in test [1]; in test [2]; in the test with Aromatase (Homo sapiens)) was “inactive” each time. Also, the call in test [4] and in [8] was inactive.

In the case of `CC12CC1(C)C(=O)N(c1cc(Cl)cc(Cl)c1)C2=O` (configuration not stated), the Potency result (in test [9]; in [1]; in test [2]; with Aromatase (Homo sapiens)) was “inactive” throughout. Also, the result in test [4] and in test [8] was inactive.

In the case of `OCC(O)CCl` (configuration not stated), the Potency entry (in test [1]; in [2]; in test [3]; in [6]; in the test with Aromatase (Homo sapiens)) was “inactive” each time. For the same compound, the compound was called inactive in test [4], in test [5], in test [7] and in test [8].

In the case of `CCOP(=S)(OCC)Oc1cc(C)nc(C(C)C)n1`, the Potency entry in test [9] was “inactive and 17.2 µM (active)”; with Aromatase (Homo sapiens), “inactive and 17.2 µM (active)”. For the same compound, the Potency entry in [2] was “inactive”. The compound was called inactive in [4] and in test [8].

As to `Oc1ccc(Cl)cc1`, the Potency result (in [9]; in [1]; in test [2]; in the test with Aromatase (Homo sapiens)) was “inactive” throughout. The compound was classed as inactive in test [4] and in [8].

In the case of `COC(=O)Nc1cccc(OC(=O)Nc2cccc(C)c2)c1`, the Potency result (in [9]; in test [1]; in test [2]; with Aromatase (Homo sapiens)) was “inactive” each time. Moreover, the compound was called inactive in test [4] and in [8].

With `c1ccc2c(c1)CCCC2`, the Potency entry (in test [1]; in test [2]; in test [3]; in test [6]; with Aromatase (Homo sapiens)) was “inactive” throughout. Besides, the compound was called inactive in test [4], in test [5], in [7] and in [8].

For the compound `CN(C)C(=O)C(c1ccccc1)c1ccccc1`, the Potency result (in test [9]; in [1]; in test [2]; in the test with Aromatase (Homo sapiens)) was “inactive” in each case. Besides, the compound was classed as inactive in test [4] and in [8].

Turning to `O=P1(NCCCl)OCCCN1CCCl` (configuration not stated), the Potency entry (in test [9]; in [1]; in test [2]; in the test with Aromatase (Homo sapiens)) was “inactive” throughout. The compound was called inactive in [4] and in test [8].

Turning to `Nc1nc(N)nc(NC2CC2)n1`, the Potency entry (in test [9]; in test [1]; in [2]; in the test with Aromatase (Homo sapiens)) was “inactive” each time. Further, the compound was called inactive in test [4] and in test [8].

Turning to `C=CC(=O)OCC(CC)CCCC` (configuration not stated), the Potency result (in test [9]; in test [1]; in [2]; in the test with Aromatase (Homo sapiens)) was “inactive” in each case. Also, the call in [4] and in test [8] was inactive.

Regarding `N#Cc1ccccn1`, the Potency entry (in test [1]; in [2]; in test [3]; in test [6]; with Aromatase (Homo sapiens)) was “inactive” each time. Besides, the result in test [4], in test [5], in test [7] and in test [8] was inactive.

On to `CN(C)NC(=O)CCC(=O)O`, for which the Potency entry (in test [9]; in [1]; in test [2]; with Aromatase (Homo sapiens)) was “inactive” in each case. In addition, the outcome in [4] and in test [8] was inactive.

Consider `CCSC(=O)N1CCCCCC1`, for which the Potency result (in [1]; in [2]; in test [3]; in test [6]; in the test with Aromatase (Homo sapiens)) was “inactive” each time. In addition, the call in [4], in test [5], in test [7] and in test [8] was inactive.

With `Clc1cnc(Oc2ccc(Oc3ncc(Cl)cc3Cl)cc2)c(Cl)c1`, the Potency result (in [1]; in [2]; with Aromatase (Homo sapiens)) was “inactive” each time. The compound was called inactive in test [4] and in test [8].

Turning to `C/C=C/c1ccc2c(c1)OCO2`, the Potency result (in test [1]; in [2]; in the test with Aromatase (Homo sapiens)) was “inactive” throughout. Also, the outcome in test [4] and in test [8] was inactive.

Turning to `CN1C(=O)CCS(=O)(=O)C1c1ccc(Cl)cc1` (configuration not stated), the Potency result (in test [1]; in test [2]; in the test with Aromatase (Homo sapiens)) was “inactive” throughout. The call in test [4] and in test [8] was inactive.
